Source: PubChem
hcDAF-12 act: H. contortus DAF-12 activation, primary screen. HEK293 hcDAF-12 lit1-tk-luc reporter, luminescence; 0% DMSO, 100% Δ7-dafachronic acid. activation, % at 6.8 µM. 1.4% of 370,000 active. AID 652067;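 active = activation above the mean of all tested compounds plus 3 SD, cut at about 5.5% in these data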;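 note: 100% = response to 3 µM Δ7-dafachronic acid high control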
SMARCA2 activ: increases SMARCA2 function in MMTV reporter cells; activation, % at 9.1 µM; 1% of 370,000 active; MG213 cells, MMTV-luciferase reporter, dexamethasone, overnight; in the data active = activation above about 7.8%;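 note: 0% = vehicle wells and 100% = reference activator wells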
DAX1 inh-1: NR0B1 (DAX1) inhibition; P51843; HEK293 Gal4-DAX1 luciferase reporter, luminescence; inhibition, % at 6.75 µM; 0.99% of 340,000 active; AID 504766;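 active = inhibition above the mean over all tested compounds plus 3 SD, cut at about 4.2% in these data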;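 note: 0% = DAX1-transfected cells with DMSO and 100% = empty-vector control cells with DMSO; inhibition shows as a rise in luminescence from relieved DAX1 repression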
Target sequence (P51843 207-470 limits assumed): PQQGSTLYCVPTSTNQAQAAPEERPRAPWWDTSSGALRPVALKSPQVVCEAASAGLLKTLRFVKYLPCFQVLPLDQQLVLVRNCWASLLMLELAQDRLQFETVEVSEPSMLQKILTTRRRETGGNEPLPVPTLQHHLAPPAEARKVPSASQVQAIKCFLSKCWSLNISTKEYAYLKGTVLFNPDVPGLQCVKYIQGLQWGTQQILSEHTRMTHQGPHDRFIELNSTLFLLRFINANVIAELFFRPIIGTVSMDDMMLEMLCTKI
DAX1 inh-2: blocks DAX1 repression of SF-1 activated StAR promoter | 1.1% of 370,000 active | AID 652010 | inhibition, % at 6.8 µM | HEK293T StAR-luciferase reporter, SF-1/DAX-1 repression relief;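 active = inhibition above the mean over all tested compounds plus 3 SD, cut at about 3.6% in these data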;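 note: 0% = DAX-1 cells with DMSO and 100% = cells lacking DAX-1 with DMSO; higher inhibition means more luminescence from relief of DAX-1 repression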
ssDAF-12 act: activates DAF-12 receptor from parasite S. stercoralis. HEK293 ssDAF-12/GRIP1 lit1-tk-luc reporter, luminescence; % of 3 µM dafachronic acid response. 1% of 370,000 active. activation, % at 6.8 µM;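 active = activation above the mean over all tested compounds plus 3 SD, cut at about 0.9% in these data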;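 note: 0% = DMSO-only wells and 100% = 3 µM delta7-dafachronic acid wells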
hgDAF-12 ag: activates the H. glycines DAF-12 receptor ligand-binding domain; AID 687014; 1.8% of 370,000 active; activation, % at 6.8 µM; HEK293 GAL4-hgDAF12 UAS-luciferase reporter, agonist luminescence; normalized to butyrate control;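 active = activation above a cutoff set at the mean of all screened compounds plus 3 SD, cut at about 10% in these data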;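 note: 0% = DMSO wells and 100% = sodium butyrate wells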
SMARCA2 act conf: SMARCA2 activation, confirmation screen; shares compounds with SMARCA2 activ; MG213 cells, MMTV-luciferase with dexamethasone, luminescence, overnight; MG213 cells expressing E1A, Rb sequestered; DMSO wells 0%, reference activator 100%; activation, % at 9.1 µM; 30% of 3,500 active; AID 652260;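 active = activation above its plate's cutoff, the mean activation of tested wells plus 3 SD, cut at about 7.9% in these data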
VP16 Luc act: counter-screen for SMARCA2 activators: GAL4-VP16 luciferase reporter activation; shares compounds with SMARCA2 activ; HEK293 GAL4-VP16 pG5luc reporter, luciferase luminescence; scaled: DMSO wells 0%, SAHA wells 100%; activation, % at 9.1 µM; 41% of 3,500 active;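 active = activation above the solvent-only control well mean plus 3 SD, averaged across control plates, cut at about 5.2% in these data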
* hit, by the source's call; · = not tested or not shown. Shown are actives, neighbours in structure and some others; about 4.8% of the full set was active somewhere.

SMILES | hcDAF-12 act | SMARCA2 activ | DAX1 inh-1 | DAX1 inh-2 | ssDAF-12 act | hgDAF-12 ag | SMARCA2 act conf | VP16 Luc act
Fc1ccc(OCc2nc3ccccc3s2)cc1 | 6.2* | 9.1* | 2 | 2 | 1.1* | 11* | 7 | 12*
Nc1ccc(C(=O)NN2C(=O)[C@H](Cl)C2c2ccc(Cl)cc2)cc1 (stereo partly specified) | 5.9* | 8.3* | 0 | -3 | 0 | 4 | -15 | 1
Cc1ccnc2nc(C(=O)Nc3nc4ccccc4s3)nn12 | 6.3* | 11* | 2 | 4.3* | 1.0* | 13* | 7 | 11*
COc1ccc(/C=C/C(=O)OCC(=O)NC2CCS(=O)(=O)C2)cc1 (stereo unspecified) | -1 | -2 | 1 | -1 | -1 | 1 | · | ·
O=C(Nc1ccccc1)c1ccc2snnc2c1 | -2 | 0 | 2 | 0 | -1 | 5 | · | ·
N#Cc1c(NC(=O)c2cccnc2)sc2c1CCC2 | 0 | 1 | -1 | 0 | -1 | 6 | · | ·
O=c1[nH]c(N/N=C/c2ccc(O)cc2)nc2ccccc12 | 1 | 3 | 2 | 2 | 1 | 9 | · | ·
COc1cccc(CC(=O)Nc2nc(C)cs2)c1 | 0 | 8.6* | 1 | 1 | -2 | 1 | 4 | 2
COc1ccc(C(C(=O)N(C)C2CCCC2)N(Cc2ccc(F)cc2)C(=O)c2cc(C)[nH]n2)cc1OC (stereo unspecified) | -1 | 11* | · | 0 | -2 | 2 | 4 | 0
CC(=O)C1=C(O)C(=O)N(c2ccc(Br)cc2)C1c1ccc(Br)cc1 (stereo unspecified) | -1 | 0 | 1 | 0 | 0 | 5 | · | ·
CCOc1ccc(NC(=S)NC(=O)c2ccco2)cc1 | 3 | 10* | 2 | 1 | -1 | 6 | 2 | 11*
OC(c1ccc(F)cc1)c1ncc(-c2ccccc2Cl)[nH]1 (stereo unspecified) | 2 | 5 | · | 1 | 0 | 6 | · | ·
Cc1occc1C(=O)N/N=C/C1=C(N2CCOCC2)C(=C\c2ccc(Cl)cc2Cl)/CC1 | 0 | 12* | -1 | 0 | -1 | 7 | 2 | 0
C=CCNC(=S)N(CC=C)C1CCS(=O)(=O)C1 (stereo unspecified) | -2 | -1 | 0 | 0 | -1 | 2 | · | ·
CCN(CC)CCN(C(=O)CCS(=O)(=O)c1ccccc1)c1nc2cc(OC)c(OC)cc2s1 | 0 | 8.7* | 1 | -2 | -2 | -1 | -4 | 1
CCOC(=O)N1CCC(n2c(SCC(=O)NCc3ccccc3)nc3ccccc3c2=O)CC1 | -1 | -3 | -2 | -1 | -2 | -1 | · | ·
C=C1C(=O)OC2C1CCC(C)C1C=CC(=O)C12C (stereo unspecified) | 0 | 21* | -2 | 0 | 0 | 1 | 21* | 4
COc1ccc(CCNC(=O)c2cnccn2)cc1 | 1 | -3 | 0 | 1 | -2 | -1 | · | ·
COc1ccc(C2Nc3ccccc3C(=O)N2c2ccc(C)cc2)cc1Cn1cc([N+](=O)[O-])cn1 (stereo unspecified) | 4 | 9.8* | 2 | 2 | -1 | 7 | 2 | 7.4*
CC(NC(=O)COC(=O)c1ccc(N2CCCC2=O)cc1)c1ccc(F)cc1 (stereo unspecified) | 0 | 9.4* | 0 | 2 | -1 | 1 | -3 | 2
C=C1C(=O)[C@]23C[C@H]1CCC2[C@]1(C)C(=O)CC[C@@](C)(C(=O)O)C1C[C@@H]3O (stereo partly specified) | -1 | 31* | · | 3 | -1 | -1 | 47* | 0
CC1=CC(=O)C(Sc2ccc(C)cc2)=CC1=O | 1 | 8.1* | 0 | -1 | -1 | -5 | -4 | 6.2*
COc1ccc(/C=N\NC(=O)C2CCCC2)cc1Br | 1 | 9.0* | 0 | 3 | -1 | 4 | 7 | 4
CCC(CC)C(=O)NCCc1cc2c(C)ccc(C)c2[nH]c1=O | 0 | -1 | 0 | 0 | 0 | 2 | · | ·
N#Cc1ccc(NC(=S)/N=C(\N)c2ccccc2)cc1 | 2 | -1 | · | -1 | 0 | 8 | · | ·
